Measured values as given in PubChem BioAssay AID485297 (National Center for Advancing Translational Sciences (NCATS), 2010).
In all, about 320,000 compounds went through this assay and about 9,100 (2.8%) were called active. Another 3% or so got no clear call; they are omitted. What follows is part of a selection rich in actives, with near analogues and random picks from the rest. Values without a mark were called inactive. Calls come from the whole dose curve; as a rule, active = well fitted activation curve with a large enough effect; inconclusive = small, poorly fitted or top-dose-only effect; inactive = no such curve, though single readings can be large or run the other way.

Experiment: qHTS Assay for Rab9 Promoter Activators; note: nearly all actives have a fitted effect of over 60% in size; for activation, negative = inhibition: % of control where 0% means no effect
Details: Huh7 Rab9 promoter-luciferase reporter, luminescence, 24 h; series mostly up to 9.22 µM; activation, negative = inhibition: at the top concentration
In short: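 Quantitative HTS format; Huh7 Rab9-luciferase reporter cells (1500/well) receive compound 2 h post-plating, incubate 24 h at 37 °C, then get luciferase reagent for 10 min before luminescence reading.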
Potency is the fitted concentration of half-maximal effect.

| Compound | Potency | activation, negative = inhibition |
| --- | --- | --- |
| COC(=O)c1cc2c(ccn2C)n1C |  | -7.96% |
| O=S(=O)(Nc1cc(Cl)ccc1N1CCOCC1)c1ccccc1Cl |  | -2.12% |
| COc1cccc(COc2ccc(N(C)S(=O)(=O)c3ccccc3)cc2)c1 |  | -0.555% |
| CC1CC(C)CN(C(=O)COC(=O)c2ccc3ncsc3c2)C1 (stereo unspecified) |  | -5.2% |
| Cc1sc2ncn(CC(=O)NCCCC(=O)NCc3ccc(F)cc3)c(=O)c2c1C |  | 1.73% |
| CN(C)S(=O)(=O)c1cccc(NC(=O)COc2ccc3ccccc3c2)c1 |  | -0.974% |
| O=C(Nc1ccccc1N1CCN(c2ccccc2)CC1)c1cccc(F)c1 |  | -3.36% |
| CCn1c(SCC(=O)Nc2nccs2)nnc1-c1ccncc1 |  | -6.47% |
| CC(=O)c1c(C)[nH]c(C(=O)Nc2cc(S(=O)(=O)N(C)C)ccc2C)c1C |  | 15% |
| O=C(O)c1cccc(N=NN2CCCCCC2)c1 | 282 nM (active) |  |
| O=C(Nc1cccnc1Oc1ncnc2cc(Cl)ccc12)c1ccc(F)cc1 |  | -0.405% |
| O=C1C=C(c2cccc(Br)c2)C[C@@H](c2ccc(F)cc2)C1 |  | -7.46% |
| O=C(Nc1ccc(O)cc1)c1ccc(NC(=O)c2ccco2)cc1 |  | 29.1% |
| CCCNC(=O)c1ccc(Cl)c(Cl)c1 |  | -0.125% |
| COc1cc2ccccc2cc1C(=O)Nc1ccccc1C |  | 5.13% |
| O=C(O)C1CCN(C(=O)OCc2ccccc2)CC1 | 4470 nM (active) |  |
| COc1ccc([C@H]2CC(=O)C=C(c3ccc(C)cc3)C2)cc1 |  | -4.22% |
| CCN(CC)S(=O)(=O)c1ccc(N2CCOCC2)c(NC(=O)c2ccc(=O)n(C)n2)c1 |  | -4.8% |
| CCN(CC(=O)Nc1ccccc1C(F)(F)F)C(=O)C1CCN(C(=O)Nc2ccccc2)CC1 |  | -3.7% |
| CCN(C(=O)CSc1nc(N)cc(=O)[nH]1)C1CCS(=O)(=O)C1 (stereo unspecified) |  | -1.42% |
| Cc1cc(N)n2nc(-c3ccc(C(C)(C)C)cc3)cc2n1 | 2510 nM (active) |  |
| O=C1C(C=NCC2CCCO2)=C(O)c2ccccc21 (stereo unspecified) | 2820 nM (active) |  |
| O=C(NCc1ccccc1CN1CCCC1)C1CCN(S(=O)(=O)c2ccc(Cl)cc2)CC1 |  | -2.56% |
| CCOc1ccc(NC(=O)COC(=O)C2CCC(=O)N2)c([N+](=O)[O-])c1 (stereo unspecified) |  | 6.59% |

| Compound | Potency | activation, negative = inhibition |
| --- | --- | --- |
| CCC(C)N(C(=O)CSc1nnnn1-c1ccccc1OC)C1CCS(=O)(=O)C1 (stereo unspecified) |  | 4.43% |
| COc1cccc(C(=O)N/N=C(\C)c2cccc(NC(=O)c3ccc(F)cc3)c2)c1OC |  | 0.209% |
| CNS(=O)(=O)c1cccc(C(=O)OCC(=O)N2c3ccccc3NC(=O)C2(C)C)c1 |  | -3.9% |
| O=[N+]([O-])c1cccc(C2=NCCS2)c1 |  | 1.16% |
| Cc1cc(NS(=O)(=O)c2ccc(NC(=O)c3cccnc3)cc2)nc(C)n1 |  | -0.278% |
| C=CCn1c(C)cc(C(=O)CN2C(=O)c3ccccc3C2=O)c1C | 355 nM (active) |  |
| COc1ccc(S(=O)(=O)N2CCOCC2)cc1NC(=O)CSc1cc(C)ccc1C |  | -1.36% |
| C=CCNC(=O)c1ccc2c3n(nc2c1)-c1ccc(C)cc1CO3 | 891 nM (active) |  |
| CC(=O)NC12CC3CC(C1)CC(C(=O)N1CCN(C(=O)c4ccco4)CC1)(C3)C2 |  | 2.91% |
| CCCC(=O)N(CCN1CCOCC1)c1nc2ccc(OCC)cc2s1 |  | 6.31% |
| Cc1ccc(NC(=O)COC(=O)C2C3CC4OC(=O)C2C4C3)cc1Cl (stereo unspecified) |  | 3.77% |
| O=S(=O)(NC1CCN(S(=O)(=O)c2ccc3c(c2)OCCO3)CC1)c1c(F)cccc1F |  | 0.297% |
| CC(Oc1ccc(F)cc1F)C(=O)/C=C/N(C)C (stereo unspecified) |  | -3.13% |
| Cc1cccc(C)c1OCCN1CCOCC1 |  | 1.22% |
| N#Cc1ccccc1NC(=O)c1cccc(COc2ccc(Cl)cc2Cl)c1 | 447 nM (active) |  |
| Cc1ccc(-c2nnc(-n3nnc4ccccc43)c3ccccc23)cc1 |  | 0.115% |
| Fc1cccc(Cl)c1CSc1ccc(-c2ccco2)nn1 | 2510 nM (active) |  |
| Cc1cccc(C(=O)NCC(=O)OCC(=O)N(C)CC(=O)Nc2ccccc2Cl)c1 |  | 0.684% |
| CCN(CC(=O)Nc1cc(Cl)ccc1C)C(=O)CSCc1ccccc1 |  | -2.39% |
| CN1CCN(c2ccc(NC(=O)c3cc(Cl)c4c(c3)OCCO4)cc2)CC1 |  | -0.801% |
| O=C(Nc1ccccc1F)c1ccc(S(=O)(=O)N2CCCCCC2)cc1 |  | 24.5% |
| Cc1ccc(NC(=O)COC(=O)CN2CCCCCC2=O)c(C)c1 |  | -1.3% |
| CC(=O)Nc1ccc(NC(=O)CSc2nnnn2C2CCCCC2)cc1 |  | -1.4% |
| O=C(CCN1C(=O)c2ccncc2C1=O)Nc1ccc2c(c1)OCCO2 |  | 2.25% |

| Compound | Potency | activation, negative = inhibition |
| --- | --- | --- |
| COc1ccc(C(=O)NC2CCN(C(=S)Nc3ccccc3)CC2)cc1 |  | 3.06% |
| CCC(=O)N1CCCc2ccccc21 |  | -0.452% |
| CC(OC(=O)/C=C/c1ccccc1)C(=O)NC1CCCCC1C (stereo unspecified) |  | -4.92% |
| CC(C)CCNC(=O)c1ccc2c(Cl)c3c(nc2c1)CCC3 | 794 nM (active) |  |
| O=C(Cn1c(-c2cncs2)nc2ccccc21)NC1CCCC1 |  | -3.47% |
| COc1cccc(-c2noc(C3CCCN(C(=O)c4ccc(F)cc4)C3)n2)c1 (stereo unspecified) |  | 6.6% |
| O=[N+]([O-])c1ccc2c(c1)Nc1nc3ccccc3nc1N2 |  | -2.05% |
| Cc1ccc2nc(-c3ccc(Br)cc3)cn2c1 | 316 nM (active) |  |
| CN(C)CCCN(C(=O)c1ccc(S(=O)(=O)N2CCCCCC2)cc1)c1nc2cc3c(cc2s1)OCCO3 |  | 0.137% |
| Cc1ccc(C(=O)O/N=C(\N)c2ccccn2)cc1Cl | 3160 nM (active) |  |
| COC(=O)C1CCN(C(=O)c2cc(=O)[nH]c3ccccc23)CC1 |  | -3.49% |
| CCC(C)N(C)C1CCN(C(=S)Nc2ccc(OC)cc2)CC1 (stereo unspecified) |  | 0.502% |
| Cc1ccc(-c2nc(COC(=O)c3c(C)noc3C)cs2)cc1 | 3550 nM (active) |  |
| Cc1ccc(NC(=O)Cc2nc(COC(=O)C(C)NS(=O)(=O)c3ccc(C)cc3)cs2)cc1 (stereo unspecified) |  | 8.45% |
| CC(OC(=O)Cc1ccc(F)cc1)C(=O)N1CCc2ccccc21 (stereo unspecified) |  | 1.57% |
| Cc1ccc(C)c(OCc2cc(C(=O)N3CCN(c4cnccn4)CC3)no2)c1 |  | -1.14% |
| O=C(COc1ccc2oc3c(c2c1)CCCC3)Nc1ccccn1 | 1580 nM (active) |  |
| C(=N\n1cnnc1)/c1cccnc1 |  | -2.02% |
| S=C(NCCc1ccccc1)N1CCCCC1 | 3160 nM (active) |  |
| Cc1ccc(C(=O)Nc2ncccc2C)cc1S(=O)(=O)N1CCOCC1 |  | -2.03% |
| CN(C)S(=O)(=O)c1cccc(NC(=S)N/N=C/C(=O)c2ccccc2)c1 |  | -3.18% |
| NS(=O)(=O)c1ccc(CCNC(=O)COC(=O)COc2cccc(C(F)(F)F)c2)cc1 |  | 0.927% |
| Nc1ccc(Nc2cc(O)c3ncccc3c2)cc1 |  | -37.2% |
